From PubChem BioAssay AID463212 (Sanford-Burnham Center for Chemical Genomics, 2010)
Hit rate of the full screen: of about 330,000 compounds, about 4,400 (1.3%) were called active. Shown is part of a subset that was picked to be rich in actives. Values without a mark were called inactive.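 Rule for the calls: active = growth inhibition of the mutant yeast at or above 50%; inactive = the rest.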

Test: growth inhibition of tim23-1 ts yeast – luminescence, uHTS, primary screen (AID 463212);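 note: temperature-sensitive mutant grown at 25 °C; plate controls were DMSO-treated mutant yeast for no effect and medium wells lacking yeast for full effect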
Settings: S. cerevisiae tim23-1 growth, BacTiter-Glo luminescence, 24 h; at 20 µM; hits give high values

Row | Structure (SMILES) | inhibition
1 | COc1ccc(-n2cnc3cc(C(=O)NC4CCCC4)ccc32)cc1 | 17.7%
2 | CCCn1c(N)c(C(=O)CSc2nnc3n2CCCCC3)c(=O)[nH]c1=O | 7.27%
3 | O=C1CSC(=S)N1c1ccc(O)cc1 | 11.4%
4 | Cc1nc2sc(C(=O)c3ccccc3)c(N)c2c2c1CCCC2 | 51.8% (active)
5 | O=C(NC(=S)Nc1ccccc1N1CCCCC1)c1ccc(F)cc1 | 32.5%
6 | O=C(NCc1ccccc1Cl)C1CCCO1 (centres undefined) | 3.86%
7 | O=C(N/N=C/c1cccc(OCc2ccccc2)c1)c1ccc(Br)o1 | 47.5%
8 | O=C1N[C@@H](Cc2ccccc2)C(=O)N2[C@H]1C[C@]1(Br)c3ccccc3N(S(=O)(=O)c3ccccc3)[C@H]21 | 5.8%
9 | Oc1c(CN2CCCC2)cc(COCc2ccccc2)c2cccnc12 | 12.2%
10 | CCn1ncc(Br)c1C(=O)Nc1cc(C)ccc1F | 38.3%
11 | CN1CCN(C(CNS(=O)(=O)c2cccs2)c2cccnc2)CC1 (centres undefined) | 7.24%
12 | COc1ccccc1C(=O)NC(=O)COC(=O)c1ccco1 | 1.32%
13 | O=C(Nc1nnc(SCc2c(Cl)cccc2Cl)s1)C1CCCO1 (centres undefined) | 52.3% (active)
14 | COC(=O)c1c(NC(=O)CSc2nncs2)sc2c1CCCCC2 | 52.6% (active)
15 | O=C(c1[nH]ncc1-c1ccc(Cl)cc1)C1CO1 (centres undefined) | 43.9%
16 | Cc1cc(NC(=O)CSCc2nc(-c3cccc(Cl)c3)oc2C)no1 | 1.1%
17 | Cc1cccc(NC(=S)Nc2ccc3cn[nH]c3c2)c1 | -3.63%
18 | Cc1nnc(SCC(=O)N(C(C)C)C(C)C)nc1C | 8.73%
19 | Cc1cc(C)c(-c2c(O)c3ccccc3n(C)c2=O)c(C)c1 | 4.89%
20 | C[C@H](NC(=O)C1CC(=O)N(c2ccc3c(c2)OCO3)C1)C(=O)NCc1ccco1 (some centres undefined) | 13.9%
21 | CC(C)=C1SC(N2CCN(c3cccc(C)c3)CC2)=NC1=O | 14.1%
22 | CCc1nnc(NS(=O)(=O)c2ccc(NC(=S)NC(=O)/C=C/c3cccs3)cc2)s1 | 96.1% (active)
23 | O=C(N/N=C/c1cc2c(cc1Br)OCO2)C1COc2ccccc2O1 (centres undefined) | 22.2%
24 | Fc1ccccc1COc1ccccc1CNCc1ccncc1 | 3.21%
25 | COc1cc(CC(=O)N/N=C/c2ccccc2)c([N+](=O)[O-])cc1OC | 4.64%

Row | Structure (SMILES) | inhibition
26 | COc1cccc(N(CC(=O)NC2CCCCCC2)S(=O)(=O)c2ccccc2)c1 | 11.3%
27 | CSC(=S)N/N=C/c1c[nH]c2ccccc12 | 63.2% (active)
28 | O=C1C=C(c2cccc(Cl)c2O)C[C@@H](c2ccc(F)cc2)C1 | 63.4% (active)
29 | CCCCCCc1cc2cc(-c3nnc(-c4ccccc4)o3)c(=O)oc2cc1O | 7.67%
30 | COc1ccc(OCCn2ccnc2C)cc1 | -7.96%
31 | COc1ccc(-c2cc(C)nc3nc(N)nn23)cc1 | 8.84%
32 | Cc1cccc(-n2ncc(Cl)c(Cl)c2=O)c1 | 13.8%
33 | CC(=NCc1ccco1)C1=C(O)c2ccccc2C1=O | 50.3% (active)
34 | COc1ccccc1CNC(=O)C1Cc2ccccc2C(=O)O1 (centres undefined) | 17.7%
35 | CCOc1cc2[nH]c(=S)n(CCN3CCCCC3C)c(=O)c2cc1OCC (centres undefined) | 14.8%
36 | CCN1/C(=C\c2ccc3ccccc3[n+]2CC)Sc2cc(C)ccc21 | 51.5% (active)
37 | CC1CCC(NC(=O)C2c3ccccc3C(=O)N2Cc2ccc3c(c2)OCO3)CC1 (centres undefined) | 9.09%
38 | COc1ccc(CCNC(=O)C2CCCN(Cc3nc(-c4cccc(Cl)c4)oc3C)C2)cc1OC (centres undefined) | 7.77%
39 | O=C(NNC(=S)NC1CCCCC1)c1ccccc1Cl | 5.3%
40 | COc1ccc(C(=O)Nc2cc(C)c(NC(=O)c3ccccc3OC)cn2)cc1 | 28.7%
41 | O=C(COC(=O)C1CCCO1)Nc1nc(-c2ccc(F)cc2)cs1 (centres undefined) | 11.2%
42 | CSc1ccccc1OCc1cc(C(=O)N2C[C@H]3CC[C@H]2C3)no1 | 18.7%
43 | Cc1cc(N2CCN(C)CC2)nc2ccc(NC(=S)N3CCOCC3)cc12 | 12.1%
44 | Cc1ccc2nc(Nc3ccccc3O)nc(-c3ccccc3)c2c1 | 24.4%
45 | CCN(CC)C(=O)CSc1nc2ccccc2n1CC(=O)N1CCN(c2ccccc2OC)CC1 | 12.6%
46 | O=C(c1cc(-c2cccc(O)c2)on1)N1CCc2ccccc2C1 | 50.3% (active)
47 | NC(=O)c1oc2ccccc2c1NC(=O)CS(=O)(=O)c1ccccc1 | 6.4%
48 | Cc1cccc(-[n+]2c(-c3cccc(Br)c3)[nH]c3nc4ccccc4nc32)c1 | 22.7%
49 | O=C1c2ccccc2C(=O)N1CCC(c1ccccc1)c1ccco1 (centres undefined) | 22.6%
